Screens (PubChem)
Only some compounds are listed: those with a hit (about 2.9% of all), similar ones and a draw of the others.
Pol eta inh: qHTS for Inhibitors of Polymerase Eta | hit rate 1.2% among 390,000 | AID 588591, 2011 | recombinant Pol eta, fluorescent DNA replication assay | Potency, µM (top dose mostly 114 µM), hits mostly inhibitors | DNA polymerase eta (Homo sapiens), Q9Y253
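Fluorescent replication assay: 50 nM final substrate added after a 15 min room-temperature compound preincubation with 10 nM enzyme. Signal taken at 0 min and again at 10 min.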
12-LOX inh: Primary qHTS assay for inhibitors of human arachidonate 12S-lipoxygenase (ALOX12): Round 2 | hit rate 1.1% among 580,000 | AID 1671190, 2021 | Potency, µM (top dose mostly 108 µM), usual class: inhibitors | purified 12hLO, xylenol orange hydroperoxide absorbance
Target sequence (P18054 whole entry, looked up): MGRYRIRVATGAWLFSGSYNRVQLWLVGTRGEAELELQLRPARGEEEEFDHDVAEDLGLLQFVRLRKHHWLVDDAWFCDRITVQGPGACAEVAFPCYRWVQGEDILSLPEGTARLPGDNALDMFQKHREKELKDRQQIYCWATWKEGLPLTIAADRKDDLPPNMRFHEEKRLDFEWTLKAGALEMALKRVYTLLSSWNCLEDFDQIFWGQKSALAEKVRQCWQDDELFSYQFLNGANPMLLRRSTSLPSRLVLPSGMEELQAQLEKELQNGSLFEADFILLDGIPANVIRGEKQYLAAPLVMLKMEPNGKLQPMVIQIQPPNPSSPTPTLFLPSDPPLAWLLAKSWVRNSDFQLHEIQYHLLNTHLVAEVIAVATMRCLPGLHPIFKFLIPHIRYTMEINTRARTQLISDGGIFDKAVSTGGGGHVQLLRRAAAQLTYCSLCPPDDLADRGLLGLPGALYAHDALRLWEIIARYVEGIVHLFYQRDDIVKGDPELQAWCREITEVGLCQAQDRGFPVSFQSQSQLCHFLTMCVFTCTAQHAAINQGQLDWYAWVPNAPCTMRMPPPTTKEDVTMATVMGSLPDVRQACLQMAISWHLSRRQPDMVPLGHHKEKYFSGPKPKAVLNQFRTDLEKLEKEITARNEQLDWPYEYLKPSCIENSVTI
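Hydroperoxide product was detected by ferrous iron/xylenol orange as the 573 to 405 nm absorbance ratio. Arachidonic acid at 40 uM (final) was turned over for 30 min at room temperature by 150 nM human 12hLO, pH 7.0 Hepes buffer, after 15 min compound preincubation.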
PI5P4Ka inh: qHTS for Inhibitors of phosphatidylinositol 5-phosphate 4-kinase (PI5P4K). PI5P4Kalpha enzyme, ADP-Glo luminescence, 60 min; hits give low values. Phosphatidylinositol 5-phosphate 4-kinase type-2 alpha (Homo sapiens), P48426. hit rate 1.2% among 330,000. max response, %; active means max response of -50% or lower; inconclusive means between -30% and -50%; inactive means -30% or higher; further: value at the top dose of about 77 µM
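Luminescence from ADP-Glo served as readout of PI5P4Kalpha activity in a qHTS format. Reaction: enzyme, substrate, compound, ATP at 5 microM final, 60 min at RT.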
Pol kappa inh: qHTS for Inhibitors of Polymerase Kappa; Potency, µM (titrated, usually from 107 µM), most hits filed as inhibitors; purified Pol kappa, fluorescent DNA synthesis assay, 10 min; hit rate 0.53% among 400,000; AID 588579, 2011
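Inhibition of 10 nM Pol kappa is measured by a fluorescent read-out at 0 and 10 min following addition of 50 nM substrate (final), with a 15-min room-temperature compound preincubation.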
POLB inh: qHTS Assay for Inhibitors of DNA Polymerase Beta. hit rate 1.3% among 340,000. Pol beta primer extension/strand displacement, fluorescence kinetic. AID 485314, 2010. Potency, µM (series often up to 114 µM), hits mostly inhibitors. P06746
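Preincubation: enzyme (10 nM) with compound, 15 min, RT. Reaction: substrate added to 50 nM final. Reads: 0 and 10 min. Analysis: normalized, Hill fit.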
POLI inh: qHTS for Inhibitors of Polymerase Iota | AID 588590, 2011 | DNA polymerase iota (Homo sapiens), Q9UNA4 | hit rate 1% among 390,000 | Potency, µM (doses to about 115 µM), actives largely listed as inhibitors | Pol iota fluorescent replication assay, 10 min
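Pol iota at 10 nM preincubated 15 min with compounds at room temperature; reaction started with fluorescent substrate, 50 nM final. Fluorescence read kinetically at 0 and 10 min; buffer-only wells as negative control.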
ADP-Glo counter: qHTS for Inhibitors of PI5P4K: ADP-Glo counter assay | 1,100 tested, under 10 active | ADP-Glo detection counter-screen, luciferase luminescence, no enzyme | shares compounds with PI5P4Ka inh | AID 743285, 2014 | Potency, µM (top dose mostly 76.9 µM), hits mostly inhibitors
Of the large screens only hits and unclear results are named; the others gave an inactive call (follow-up assays come after a bar, where shown). Unless noted, the call rests on the fitted dose curve; in most records, active means well fitted curve in the direction sought with a large enough effect; inconclusive means small, poorly fitted or top-dose-only effect, or another doubt; inactive means no such curve, though single readings can be large; an effect the other way counts as inactive or inconclusive.

O=[N+]([O-])c1cccc(-c2ccc(C(=S)N3CCOCC3)o2)c1	none
CNC(=S)N(Cc1cccs1)Cc1cc2cc(OC)ccc2[nH]c1=O	PI5P4Ka inh -50.8 | ADP-Glo counter inactive
Cc1ccc(C)c(NC(=O)CSc2sc3c(O)cc(=O)[nH]c3c2C#N)c1	Pol eta inh 20µM, PI5P4Ka inh -64.4, Pol kappa inh inconclusive, POLB inh inconclusive, POLI inh 28.2µM | ADP-Glo counter inactive
COc1ccc2c(c1)c(=O)oc1c(C)c(OCc3ccc(C(=O)O)cc3)ccc12	Pol eta inh inconclusive, PI5P4Ka inh inconclusive, POLB inh inconclusive, POLI inh inconclusive (no result: 12-LOX inh)
Cc1cc(NC(=O)CSc2sc3c(O)cc(=O)[nH]c3c2C#N)ccc1Br	Pol eta inh 28.2µM, 12-LOX inh inconclusive, PI5P4Ka inh -103.5, Pol kappa inh inconclusive, POLB inh inconclusive, POLI inh 56.2µM | ADP-Glo counter inactive
Cc1ccc(NC(=O)CSc2nc3[nH]c(=O)cc(O)c3s2)c(Br)c1	12-LOX inh inconclusive, PI5P4Ka inh inconclusive (no result: POLB inh)
CCSc1cc(C)nc2c(-c3ccc(Cl)cc3)c(C)nn12	none (no result: PI5P4Ka inh)
N#CC1=C(N)N2C(=C(C#N)C1c1cccc(Br)c1)Nc1ccccc12 (centres undefined)	none
Cc1nc2ncnn2c(C)c1CCC(=O)Nc1cccc(S(=O)(=O)N2CCOCC2)c1	none (no result: Pol eta inh, PI5P4Ka inh, Pol kappa inh, POLB inh, POLI inh)
CN(Cc1ccccc1)C(=O)c1csc([C@H]2C[C@H](O)[C@@H](CO)O2)n1	none (no result: Pol eta inh, Pol kappa inh, POLB inh, POLI inh) | ADP-Glo counter inactive
Cc1[nH]n(-c2ccccc2)c(=O)c1C(C[N+](=O)[O-])c1ccc(Cl)cc1 (centres undefined)	12-LOX inh inconclusive
O=C(COC(=O)C12CC3CC(CC(C3)C1)C2)Nc1ccc2c(c1)OCO2	none (no result: Pol eta inh, PI5P4Ka inh, Pol kappa inh, POLB inh, POLI inh)
Cc1cc(NC(=O)CSc2nc3[nH]c(=O)cc(O)c3s2)ccc1Br	12-LOX inh inconclusive, PI5P4Ka inh -58.1 (no result: POLB inh) | ADP-Glo counter inactive
COc1ccccc1NC(=O)CSc1sc2c(O)cc(=O)[nH]c2c1C#N	Pol eta inh 20µM, PI5P4Ka inh -66.5, Pol kappa inh 50.1µM, POLB inh 0.562µM, POLI inh 2.82µM | ADP-Glo counter inactive
O=C(Nc1cc(S(=O)(=O)N2CCOCC2)ccc1O)c1ccc(NS(=O)(=O)c2ccc(Cl)s2)cc1	12-LOX inh inconclusive, PI5P4Ka inh -58.8 | ADP-Glo counter inactive
O=C(Nc1cc(S(=O)(=O)N2CCOCC2)ccc1N1CCCC1)c1ccc2c(c1)S(=O)(=O)c1ccccc1C2=O	12-LOX inh 14.1µM, PI5P4Ka inh -77.2 | ADP-Glo counter inactive
CCC1(C)Cc2nc(Cl)c(C#N)cc2CO1 (centres undefined)	none
N#Cc1c(SCC(=O)Nc2cccc(C(F)(F)F)c2)sc2c(O)cc(=O)[nH]c12	Pol eta inh 20µM, PI5P4Ka inh -102.7, Pol kappa inh 25.1µM, POLI inh inconclusive | ADP-Glo counter inactive
CCCOc1ccc(NC(=O)COc2ccccc2OC)c2cccnc12	none (no result: Pol eta inh, PI5P4Ka inh, Pol kappa inh, POLB inh, POLI inh)
CC(=O)c1ccc(NC(=O)CSc2nc3[nH]c(=O)cc(O)c3s2)cc1	12-LOX inh inconclusive, PI5P4Ka inh inconclusive (no result: POLB inh)
CN1CCN(c2ccc(-c3cc4c(ccn4C)c(C(=O)NCc4cnccn4)n3)cc2)CC1	none (no result: Pol eta inh, PI5P4Ka inh, Pol kappa inh, POLB inh, POLI inh)
CCOCc1ccccc1CNS(=O)(=O)c1cc(Cl)cc(Cl)c1	none (no result: Pol eta inh, PI5P4Ka inh, Pol kappa inh, POLB inh, POLI inh)
COc1ccc(/C=C/C(=O)Nc2ccc3nc4c(c(Nc5ccccc5OC)c3c2)CCCC4)cc1	12-LOX inh inconclusive, POLI inh inconclusive (no result: PI5P4Ka inh)
CSc1cccc(NC(=O)c2cnn3ccccc23)c1	PI5P4Ka inh -63.4 | ADP-Glo counter inactive
O=C(Nc1cc(S(=O)(=O)N2CCOCC2)ccc1N1CCCC1)c1ccc(Cl)cc1	12-LOX inh 25.1µM, PI5P4Ka inh -50.9 (no result: POLB inh) | ADP-Glo counter inactive
Nn1c(SCC(=O)NC(=O)NCc2ccco2)nnc1-c1ccc(OC(F)F)cc1	Pol eta inh 8.91µM, PI5P4Ka inh -66.7, Pol kappa inh inconclusive, POLB inh inconclusive, POLI inh inconclusive | ADP-Glo counter inactive
CC(C)c1c(O)c(-c2cc3c(c(C(C)C)c2O)CCC2C(C)(C)CCC[C@@]32C)cc2c1CCC1C(C)(C)CCC[C@@]21C (some centres undefined)	none (no result: Pol eta inh, 12-LOX inh, PI5P4Ka inh, POLB inh, POLI inh)
